In PubChem BioAssay (NCATS):
Results filed as inconclusive are left out. Activity calls are given as the source filed them. Calls come from the whole dose curve; as a rule, active = well fitted curve in the direction sought with a large enough effect; inconclusive = small, poorly fitted or top-dose-only effect, or another doubt; inactive = no such curve, though single readings can be large; an effect the other way counts as inactive or inconclusive.

Columns and labels:
[1] = biological target: Rap guanine nucleotide exchange factor 3 (Homo sapiens) (UniProt O95398); test: Confirmatory qHTS for antagonist of cAMP-regulated guanine nucleotide exchange factor 3 (EPAC1) (AID 1645880); settings: EPAC1 Rap1B-BODIPY-GDP exchange, fluorescence; activity, negative = inhibition: at 115 µM (top of the series); note: nearly all actives have a fitted effect of over 55% in size; note: potency is the fitted concentration of half-maximal effect;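 for activity, negative = inhibition: plate controls were DMSO only for no effect and full effect of the ATA control for full effect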
Sequence of Rap guanine nucleotide exchange factor 3 (Homo sapiens) (O95398 whole entry, looked up): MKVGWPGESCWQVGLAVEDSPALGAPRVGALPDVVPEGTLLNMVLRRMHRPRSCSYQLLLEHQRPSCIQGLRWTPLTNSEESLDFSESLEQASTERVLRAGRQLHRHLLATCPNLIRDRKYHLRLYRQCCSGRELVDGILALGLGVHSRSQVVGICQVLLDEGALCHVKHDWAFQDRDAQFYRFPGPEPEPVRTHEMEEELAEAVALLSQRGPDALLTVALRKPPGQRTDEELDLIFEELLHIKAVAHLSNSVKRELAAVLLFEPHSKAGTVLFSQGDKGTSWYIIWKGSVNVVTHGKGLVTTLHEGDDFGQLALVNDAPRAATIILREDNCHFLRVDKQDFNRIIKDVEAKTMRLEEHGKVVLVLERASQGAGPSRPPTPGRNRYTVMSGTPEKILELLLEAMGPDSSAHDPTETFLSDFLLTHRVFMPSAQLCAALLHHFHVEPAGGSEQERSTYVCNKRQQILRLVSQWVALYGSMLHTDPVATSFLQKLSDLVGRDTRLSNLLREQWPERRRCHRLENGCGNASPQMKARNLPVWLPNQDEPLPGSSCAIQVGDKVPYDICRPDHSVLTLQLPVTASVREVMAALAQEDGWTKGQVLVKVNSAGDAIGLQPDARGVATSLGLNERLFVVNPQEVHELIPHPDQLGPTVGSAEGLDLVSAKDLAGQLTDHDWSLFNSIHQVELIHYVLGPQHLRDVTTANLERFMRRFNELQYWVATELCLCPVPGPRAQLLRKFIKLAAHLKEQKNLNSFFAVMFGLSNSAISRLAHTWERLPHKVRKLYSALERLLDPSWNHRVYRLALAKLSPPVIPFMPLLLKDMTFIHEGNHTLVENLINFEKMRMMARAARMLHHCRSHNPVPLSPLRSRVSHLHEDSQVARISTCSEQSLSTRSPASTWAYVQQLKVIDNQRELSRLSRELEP
How it was run: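 Released BODIPY-GDP fluoresces less than Rap1-bound BODIPY-GDP; the signal is followed at 480/540 nm at 5-min intervals over 30 min, after 5 min at room temperature. Reactions contain 100 nM EPAC1, 250 nM RAP1B-BODIPY-GDP and 50 uM GDP; results are normalized to ATA and DMSO.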

[2] = biological target: Rap guanine nucleotide exchange factor 3 (Homo sapiens) (UniProt O95398); test: Confirmatory qHTS for agonist of cAMP-regulated guanine nucleotide exchange factor 3 (EPAC1) (AID 1645881);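 note: EPAC1 catalysed release of BODIPY-GDP from Rap1B seen as fluorescence loss; 100% = effect of cAMP agonist control; nearly all actives have a fitted effect of over 75% in size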
[3] = biological target: Rap guanine nucleotide exchange factor 4 (Homo sapiens) (UniProt Q8WZA2); test: Confirmatory qHTS for agonist of cAMP-regulated guanine nucleotide exchange factor 4 (EPAC2) (AID 1645884);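 note: nucleotide exchange releases bodipy-GDP from Rap1 and this lowers its fluorescence; % is set by controls: 0 for no effect and ±100 for the full control effect; nearly all actives have a fitted effect of over 65% in size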
Sequence of Rap guanine nucleotide exchange factor 4 (Homo sapiens) (Q8WZA2 whole entry, looked up): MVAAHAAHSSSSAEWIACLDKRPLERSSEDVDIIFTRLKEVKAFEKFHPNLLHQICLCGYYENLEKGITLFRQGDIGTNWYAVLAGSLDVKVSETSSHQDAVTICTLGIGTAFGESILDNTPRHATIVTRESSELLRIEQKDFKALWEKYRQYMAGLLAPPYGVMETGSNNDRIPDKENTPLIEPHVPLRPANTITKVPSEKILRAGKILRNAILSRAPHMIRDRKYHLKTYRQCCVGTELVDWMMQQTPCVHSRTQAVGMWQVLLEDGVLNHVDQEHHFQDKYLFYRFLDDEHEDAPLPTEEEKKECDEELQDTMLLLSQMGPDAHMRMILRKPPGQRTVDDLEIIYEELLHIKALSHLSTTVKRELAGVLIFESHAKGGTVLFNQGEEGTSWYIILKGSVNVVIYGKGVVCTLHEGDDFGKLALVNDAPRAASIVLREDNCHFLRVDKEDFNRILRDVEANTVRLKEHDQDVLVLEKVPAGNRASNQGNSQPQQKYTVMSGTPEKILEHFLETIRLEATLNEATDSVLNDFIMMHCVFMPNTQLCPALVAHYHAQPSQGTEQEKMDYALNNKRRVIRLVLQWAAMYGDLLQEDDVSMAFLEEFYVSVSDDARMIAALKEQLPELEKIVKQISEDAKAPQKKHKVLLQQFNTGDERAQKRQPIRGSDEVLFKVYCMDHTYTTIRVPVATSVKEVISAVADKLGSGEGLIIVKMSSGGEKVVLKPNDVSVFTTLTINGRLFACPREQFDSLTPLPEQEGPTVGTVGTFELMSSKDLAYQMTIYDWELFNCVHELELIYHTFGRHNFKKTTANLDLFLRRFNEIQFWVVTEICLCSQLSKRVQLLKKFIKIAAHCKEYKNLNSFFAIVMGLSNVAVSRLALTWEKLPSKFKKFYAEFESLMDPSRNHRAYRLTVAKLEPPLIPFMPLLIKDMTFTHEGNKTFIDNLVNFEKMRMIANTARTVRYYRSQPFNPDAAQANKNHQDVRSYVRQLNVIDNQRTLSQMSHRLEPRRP

[4] = biological target: Rap guanine nucleotide exchange factor 4 (Homo sapiens) (UniProt Q8WZA2); test: Confirmatory qHTS for antagonist of cAMP-regulated guanine nucleotide exchange factor 4 (EPAC2) (AID 1645885); note: nearly all actives have a fitted effect of over 25% in size; note: potency is the fitted concentration of half-maximal effect; for activity change, negative = inhibition: % is set by controls: 0 for no effect and ±100 for the full control effect
[5] = biological target: Rap guanine nucleotide exchange factor 3 (Homo sapiens) (UniProt O95398); test: Counterscreen qHTS for antagonist of cAMP-regulated guanine nucleotide exchange factor 3 (EPAC1) (AID 1645888); note: % of control where 0% means no effect
How it was run: (§1)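 Rap1B-BODIPY-GDP 250 nM + GDP 50 uM; cpds 7-pt, final 9.74 nM–152 uM (activator mode) or from 7.32 nM upwards (inhibitor mode); RT; FI 480/540 nm at 5 and 30 min, then ± cAMP, reread.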

[6] = biological target: Rap guanine nucleotide exchange factor 3 (Homo sapiens) (UniProt O95398); test: Counterscreen qHTS for agonist of cAMP-regulated guanine nucleotide exchange factor 3 (EPAC1) (AID 1645889); note: nearly all actives have a fitted effect of over 40% in size; note: potency is the fitted concentration of half-maximal effect; for activation: % of control where 0% means no effect
How it was run: as §1

Cc1[nH][nH]c(=O)c1C(c1ccc(-c2ccc(Cl)c(C(=O)O)c2)o1)c1c(C)[nH][nH]c1=O
inactive: Potency [1] | Potency [2] | activation [3] 10.1% [at 17.1 µM, percent relative to cAMP agonist control] | Potency [4] | activity change, negative = inhibition [5] 34.9% [at 30.8 µM]
active: Potency [6] 11.2 µM

CC1=NOC(=O)/C1=C\c1ccc(-c2ccc(Br)cc2)o1
inactive: Potency [2] | activation [3] -0.7% [at 17.1 µM, percent relative to cAMP agonist control] | Potency [4] | activity change, negative = inhibition [5] -10.2% [at 30.8 µM] | activation [6] 11.6% [at 30.8 µM]
active: Potency [1] 25.1 µM

O=C1NC(=S)S/C1=C\c1ccc(SCc2ccccc2)o1
active: Potency [1] 21.3 µM
inactive: Potency [2] | Potency [3] | Potency [4] | Potency [5] | Potency [6]

Cc1noc(C)c1S(=O)(=O)Nc1ccc2c(c1)C(=O)N([C@@H](C)CO)C[C@@H](C)[C@@H](CN(C)CC1CCCCC1)OCCCC[C@@H](C)O2
inactive: Potency [1] | Potency [2] | Potency [3] | Potency [4] | Potency [5] | Potency [6]

O=C1C(=Cc2ccco2)CCC1=Cc1ccco1
active: Potency [4] 60.1 µM
inactive: Potency [1] | Potency [2] | Potency [3] | Potency [5] | Potency [6]

O=C(O)CN1C(=O)/C(=C\c2cc(Br)ccc2OCc2ccc(Cl)cc2)SC1=S
inactive: Potency [2] | Potency [3] | Potency [5] | Potency [6]
active: Potency [1] 30.1 µM | Potency [4] 47.8 µM

Cc1ccc(NC(=O)Cn2nnc(-c3nc(-c4ccncc4)no3)c2N)c(C)c1
inactive: Potency [1] | Potency [2] | Potency [3] | Potency [4] | Potency [5] | Potency [6]

CCCN1C(=O)c2[nH]nc(-c3cccc(OC)c3)c2C1c1ccccn1 (stereo not drawn)
inactive: Potency [1] | Potency [2] | Potency [3] | outcome [4] inactive [at 12.7 µM] | Potency [5] | Potency [6]

CCCCn1nnc(NC(=O)c2ccco2)n1
inactive: Potency [1] | Potency [2] | activation [3] 6.58% [at 17.1 µM, percent relative to cAMP agonist control] | Potency [4] | activity change, negative = inhibition [5] 4.22% [at 30.8 µM] | activation [6] 0.136% [at 30.8 µM]

O=C(O)c1ccc(/C=N/NC(=O)c2ccc(CN3c4cccc5cccc(c45)S3(=O)=O)cc2)cc1
inactive: Potency [2] | activation [3] -4.21% [at 17.1 µM, percent relative to cAMP agonist control] | Potency [4] | activity change, negative = inhibition [5] 3.17% [at 30.8 µM] | activation [6] 13.7% [at 30.8 µM]
active: Potency [1] 44.7 µM

Cc1cc2oc(=O)cc(CN3CCCC3)c2cc1Cl
inactive: Potency [1] | Potency [2] | activation [3] -3.71% [at 17.1 µM, percent relative to cAMP agonist control] | Potency [4] | activity change, negative = inhibition [5] 3.14% [at 30.8 µM] | activation [6] 28.8% [at 30.8 µM]

CC(=O)Nc1c(C)nn(-c2ccccc2)c1N1CCC(C(=O)NCc2cccc(F)c2)CC1
inactive: Potency [1] | Potency [2] | Potency [3] | Potency [4] | Potency [5] | Potency [6]

O=c1[nH][nH]c(-c2ccccc2O)c1C(C[N+](=O)[O-])c1ccc(Cl)cc1Cl (stereo not drawn)
inactive: Potency [1] | Potency [2] | Potency [3] | Potency [4] | Potency [5] | Potency [6]

COc1cc(NC(=O)CCc2c(C)nc3c4c(C)cc(C)nc4nn3c2C)cc(OC)c1
inactive: Potency [1] | Potency [2] | Potency [3] | Potency [4] | Potency [5] | Potency [6]

O=C(Nc1nc2ccc(Cl)cc2s1)C1CCCO1 (stereo not drawn)
inactive: Potency [1] | Potency [2] | activation [3] 6.17% [at 17.1 µM, percent relative to cAMP agonist control] | Potency [4] | activity change, negative = inhibition [5] 0.458% [at 30.8 µM] | activation [6] 15.7% [at 30.8 µM]

O=C(NCc1ccco1)c1sc(=S)n2c1[nH]c(=O)c1ccccc12
active: Potency [1] 14.1 µM
inactive: Potency [2] | activation [3] 1.94% [at 17.1 µM, percent relative to cAMP agonist control] | Potency [4] | activity change, negative = inhibition [5] 3.28% [at 30.8 µM] | activation [6] -8.6% [at 30.8 µM]

COC(=O)c1cc(C#N)c(Oc2ccccc2OC)nc1C
inactive: Potency [1] | Potency [2] | Potency [3] | Potency [4] | Potency [5] | Potency [6]

COc1ccc(C)cc1Cn1nnc2ccccc21
inactive: Potency [1] | Potency [2] | Potency [3] | Potency [4] | Potency [5] | Potency [6]

COc1ccccc1CCC(=O)Nc1cc(S(=O)(=O)N2CCCCC2)ccc1N1CCN(C)CC1
active: Potency [6] 63.1 µM
inactive: Potency [1] | Potency [2] | Potency [3] | Potency [4] | Potency [5]

COc1ccc(-c2cc3c(c4c2ccn4C)C2CCC3O2)cc1OC (stereo not drawn)
inactive: Potency [1] | Potency [2] | activation [3] 6.95% [at 17.1 µM, percent relative to cAMP agonist control] | Potency [4] | activity change, negative = inhibition [5] 9.79% [at 30.8 µM] | activation [6] 10.3% [at 30.8 µM]

CSc1ccc(CC2C(=O)Nc3ccccc32)cc1 (stereo not drawn)
inactive: Potency [1] | Potency [2] | Potency [3] | Potency [4] | Potency [5] | Potency [6]

C/C(CC(=O)Nc1ccc2ccccc2c1)=N\NC(=O)c1ccc(O)c(O)c1
inactive: Potency [2] | Potency [3] | Potency [4] | Potency [5] | Potency [6]
active: Potency [1] 53.6 µM

COc1ccccc1NC(=O)CSc1nc2sc(C)c(C)c2c(=O)n1C
inactive: Potency [1] | Potency [2] | activation [3] 1.44% [at 17.1 µM, percent relative to cAMP agonist control] | Potency [4] | activity change, negative = inhibition [5] -1.48% [at 30.8 µM] | activation [6] 15.6% [at 30.8 µM]

CSc1ccc(/C=N/NC(=O)CN2CCN(Cc3ccc(Cl)cc3)CC2)cc1
inactive: Potency [1] | Potency [2] | Potency [3] | Potency [4] | Potency [5] | Potency [6]

Cc1ccc(S(=O)(=O)N2CC(C(=O)O)=CC[C@H]2c2ccc(Cl)cc2)cc1
inactive: Potency [1] | Potency [2] | Potency [3] | Potency [4] | Potency [5] | Potency [6]

O=C(COC(=O)Cc1c(Cl)cccc1Cl)NCC1CCCO1 (stereo not drawn)
inactive: Potency [1] | Potency [2] | Potency [3] | Potency [5] | Potency [6]
active: Potency [4] 75.7 µM

CCN(c1ccccc1)S(=O)(=O)c1ccc(C(=O)Nc2ccncc2)cc1
inactive: Potency [1] | Potency [2] | activation [3] -2.02% [at 17.1 µM, percent relative to cAMP agonist control] | Potency [4] | activity change, negative = inhibition [5] -7.46% [at 30.8 µM] | activation [6] 15% [at 30.8 µM]

O=C(COc1ccccc1[N+](=O)[O-])Nc1cccc(C(=O)Nc2ccccc2C(=O)O)c1
active: Potency [1] 23.9 µM
inactive: Potency [2] | Potency [3] | Potency [4] | Potency [5] | Potency [6]

CCOC(=O)C1=C(CC)OC(N)=C(C#N)C1c1ccc(OC)c(OC)c1OC (stereo not drawn)
inactive: Potency [1] | Potency [2] | activation [3] -0.762% [at 17.1 µM, percent relative to cAMP agonist control] | Potency [4] | activity change, negative = inhibition [5] -16.4% [at 30.8 µM] | activation [6] 8.26% [at 30.8 µM]

Cc1ccc(-n2nnnc2SCC(=O)NCC2(N3CCOCC3)CCCCC2)cc1
inactive: Potency [1] | Potency [2] | Potency [3] | Potency [4] | Potency [5] | Potency [6]

O=C(c1cc(-c2ccc(Cl)cc2)nc2ccccc12)N1CCC1
inactive: Potency [1] | Potency [2] | Potency [3] | Potency [4] | Potency [5] | Potency [6]

CN(Cc1ccccc1)C(=O)C1CCCN(Cc2cccc(Cl)c2)C1 (stereo not drawn)
inactive: Potency [1] | Potency [2] | Potency [3] | Potency [4] | Potency [5] | Potency [6]

O=C(O)c1ccc(N/N=C/c2cccc(C(F)(F)F)c2)cc1
inactive: Potency [1] | Potency [2] | Potency [3] | Potency [4] | Potency [5] | Potency [6]

CC(C)Oc1nc(-c2ccccc2Cl)nc2ccccc12
inactive: Potency [1] | Potency [2] | Potency [3] | Potency [4] | Potency [5] | Potency [6]

COc1ccc(-c2cc(C(F)(F)F)nc(SCC(=O)N3CCCCC3C)n2)cc1OC (stereo not drawn)
inactive: Potency [1] | Potency [2] | Potency [3] | outcome [4] inactive [at 12.7 µM] | Potency [5] | Potency [6]

COc1ccc(C)cc1-n1c(-c2ccc(Cl)cc2)cc2c1CC(C)(C)CC2=O
inactive: Potency [1] | Potency [2] | Potency [3] | outcome [4] inactive [at 12.7 µM] | Potency [5] | Potency [6]

COc1ccc(OC)c(NS(=O)(=O)c2cc3c4c(c2)CCN4C(=O)CC3)c1
inactive: Potency [1] | Potency [2] | Potency [3] | Potency [4] | Potency [5] | Potency [6]

CCN(CC(=O)Nc1ccc(OC)cc1)C(=O)Cc1cccs1
active: Potency [1] 67.5 µM
inactive: Potency [2] | Potency [3] | Potency [4] | Potency [5] | Potency [6]
